# Hits are enriched below; roughly 18% of the tested compounds scored in any of these assays.
# DT40 TDP1 CPT – growth inhibition of DT40 Tdp1-/-;hTDP1 cells with camptothecin (screen for TDP1 inhibitors) | chicken DT40 Tdp1-/-;hTDP1 cells + 20 nM CPT, ATP luminescence, 48 h | Potency, µM (series often up to 46.2 µM), for the others: at the top dose activity change, negative = growth inhibition, hits mostly inhibitors | hit rate 12% among 420,000 | AID 686979; further: nearly all actives have a fitted effect of over 55% in size
#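 Chicken DT40 Tdp1-/- cells complemented with human TDP1, 400 cells/well, exposed to compounds plus 20 nM camptothecin for at least 48 h at 37 C; viability read as ATP content by CellTiter-Glo luminescence.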
# GCN5L2 inh – inhibitors of human GCN5L2 histone acetyltransferase; GCN5L2 HAT assay, ThioGlo1 CoA-SH fluorescence; hit rate 0.21% among 390,000; Q92830; AID 504327; Potency, µM (highest dose often 58.9 µM), for the others: top-dose activity change, negative = inhibition, actives largely listed as inhibitors
#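 Preincubate 20nM GCN5L2 with compound 15 min, RT → add 50uM ThioGlo1 + 75uM H3(1-25) + 70uM acetyl-CoA → read fluorescence 0 and 20 min. Primary qHTS; fluorescent artifacts likely.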
# PLK1 PBD inh – PLK1 (human) polo-box domain binding inhibition | P53350 | Plk1 PBD binding of FITC phosphopeptide, fluorescence polarization | Potency, µM, for the others: max response, negative = inhibition, most hits filed as inhibitors | hit rate 2.8% among 360,000 | AID 720504; further: series mostly up to about 57 µM; nearly all actives have a fitted effect of over 65% in size
# Target sequence (P53350 whole entry, looked up, the tested form may be a part): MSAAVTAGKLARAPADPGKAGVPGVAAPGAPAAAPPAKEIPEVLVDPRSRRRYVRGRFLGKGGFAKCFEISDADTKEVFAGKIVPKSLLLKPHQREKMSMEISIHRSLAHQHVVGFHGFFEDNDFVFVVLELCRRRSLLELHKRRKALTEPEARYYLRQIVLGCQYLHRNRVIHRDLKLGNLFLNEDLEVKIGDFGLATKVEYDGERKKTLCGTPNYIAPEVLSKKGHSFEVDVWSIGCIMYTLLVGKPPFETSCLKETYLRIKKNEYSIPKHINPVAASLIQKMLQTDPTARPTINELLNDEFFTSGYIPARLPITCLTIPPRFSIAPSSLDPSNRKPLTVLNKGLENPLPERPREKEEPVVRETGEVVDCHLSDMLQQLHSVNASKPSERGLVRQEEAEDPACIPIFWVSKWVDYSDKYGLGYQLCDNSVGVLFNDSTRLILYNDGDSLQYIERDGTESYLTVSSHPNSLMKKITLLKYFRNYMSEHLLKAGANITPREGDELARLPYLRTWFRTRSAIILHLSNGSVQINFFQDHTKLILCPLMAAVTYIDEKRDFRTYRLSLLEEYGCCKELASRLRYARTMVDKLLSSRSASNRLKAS
# VDR inh – blocks the human vitamin D receptor | VDR-SRC2-3 peptide fluorescence polarization, 2 h | Potency, µM, for inactives: max response, negative = inhibition, usual class: inhibitors | hit rate 0.93% among 400,000
#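 FP read-out; VDR + SRC2-3 coactivator peptide; 23 nl compound by pintool; 2 h RT incubation; reagents held at 4 deg C, protected from light.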
# TDP1 inh – inhibitors of human tyrosyl-DNA phosphodiesterase TDP1; Q9NUW8; recombinant TDP1, AlphaScreen DNA substrate cleavage; Potency, µM (doses to about 130 µM), without a hit: top-dose activity change, negative = inhibition, usual class: inhibitors; hit rate 0.28% among 350,000; AID 485290; further: nearly all actives have a fitted effect of over 40% in size
#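 Enzyme-compound mixtures sat 15 min at room temperature, followed by a 5 min reaction with 15 nM final substrate and 10 min with AlphaScreen beads. Recombinant human Tdp1 was used at 1 nM final.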
# DT40 TDP1 no CPT – qHTS for Inhibitors of human tyrosyl-DNA phosphodiesterase 1 (TDP1): qHTS in cells in absence of CPT | DT40 Tdp1-/- hTDP1 cells, no CPT, ATP luminescence, 48 h | Potency, µM (top dose mostly 46.2 µM), for the others: top-dose activity change, negative = growth inhibition, hits mostly inhibitors | hit rate 15% among 420,000 | AID 686978, 2013; further: nearly all actives have a fitted effect of over 55% in size
#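 Camptothecin absent (DMSO only). Human TDP1-complemented DT40 knockout cells, 400 cells/well, 37 °C for minimum 48 hr; ATP measured via CellTiter-Glo, 30 min dark incubation, luminescence.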
# * marks the source's active call; other numbers are inactive results; ? = inconclusive; . = not tested or not shown; [ ] = dose if it differs, or a comment. The call rests on the fitted dose curve; in most records, active means well fitted curve in the direction sought with a large enough effect; inconclusive means small, poorly fitted or top-dose-only effect, or another doubt; inactive means no such curve, though single readings can be large; an effect the other way counts as inactive or inconclusive. On the % scale 0 is the no-effect control and ±100 the full control effect; potency means the concentration at half of the fitted maximal effect.
SMILES,DT40 TDP1 CPT,GCN5L2 inh,PLK1 PBD inh,VDR inh,TDP1 inh,DT40 TDP1 no CPT
O=C(CSc1ccc(-c2cccs2)nn1)Nc1cccc(F)c1,15µM*,-19%,.,-2%,3%,23µM*
CC(=O)Nc1ccc(-c2ccnc3c2CC(C(=O)NCC2CCOCC2)O3)cc1 (stereo unspecified),4.6µM*,.,-13%,.,.,4.1µM*
Cc1ccc(C)c(NC(=O)c2nnn(Cc3ccc(F)cc3Cl)c2N)c1,15µM*,-10%,.,1%,7%,6.5µM*
CCC(=O)Nc1ccc(Cl)c(NC(=S)NC(=O)COc2ccccc2)c1,-25%,0%,27µM*,3%,0%,19%
CCOC(=O)c1c(C)[nH]c(C(=O)N/N=C\c2ccccc2O)c1C,4.1µM*,-9%,-7%,-13%,8%,3.7µM*
COc1ccccc1N(CC(=O)Nc1ccc2c(c1)OCO2)S(=O)(=O)c1ccc(C)cc1,23µM*,3%,.,-13%,.,8.2µM*
CCCCN(C)CCNC(=O)c1nn(-c2ccc(OC)cc2)c(=O)c2c1c1ccccc1n2C,?,-5%,-10%,-7%,0%,18µM*
CC(=O)OCC(NC(=O)C(CCCCNC(=O)OCc1ccccc1)NC(=O)OC(C)(C)C)C1OC(n2cc(C)c(=O)[nH]c2=O)C(OC(C)=O)C1OC(C)=O (stereo unspecified),.,.,.,-4%,8%,.
O=C(c1ccc(Cl)c(S(=O)(=O)N2CCCCC2)c1)N1CCN(c2ccccc2)CC1,23µM*,-10%,-4%,-4%,4%,?
CCOc1cccc(-c2cc(NCCc3ccccn3)n3nccc3n2)c1,?,.,-3%,.,.,?
COc1ccc(N2CCN(c3ccc(-c4nc(-c5ccccc5C)no4)cc3[N+](=O)[O-])CC2)cc1,?,-8%,.,5%,-3%,?
Cc1cc(C)nc(N/C(=N\S(=O)(=O)Cc2ccccc2)Nc2ccccc2Br)n1,21µM*,-16%,-1%,4%,5%,21µM*
CCN1C(=O)[C@H]2[C@@H](c3ccc(C(F)(F)F)cc3)N[C@]3(CCCN(Cc4ccc(Cl)cc4)C3=O)[C@H]2C1=O,18µM*,.,4%,.,.,18µM*
S=C(N/N=C/c1ccc(Cl)c(Cl)c1)Nc1ccccc1Cl,23µM*,-6%,-19%,-26%,8%,?
COc1ccc(CCNC(=S)Nc2ccc(C(C)C)cc2)cc1,?,-25%,-11%,-8%,-3%,18µM*
Cc1ccc(NC(=O)CSCC(=O)Nc2nnc(C)s2)cc1,-2%,1%,-11%,-21%,.,-8%
Cn1c(=O)c2[nH]c(N3CCCCC3)nc2n(C)c1=O,21µM*,-8%,-27%,5%,3%,1%
COc1ccc(C(CNC(=O)COc2ccc(F)cc2Cl)N2CCOCC2)cc1 (stereo unspecified),?,2%,3%,-8%,0%,?
CCOC1OC(=O)C(Cl)=C1Nc1ccccc1C (stereo unspecified),-31%,-5%,-3%,-15%,5%,-27%
CCOc1ccc(S(=O)(=O)Nc2cccc(C(=O)N3CCN(c4cccc(OC)c4)CC3)c2)cc1,23µM*,2%,-10%,0%,-2%,18µM*
O=C(Nc1ccccc1)N1CCCC(c2nc(-c3ccc(F)cc3)no2)C1 (stereo unspecified),?,-1%,-4%,-2%,4%,18µM*
OCCNc1nc(-c2cccnc2)nc2ccccc12,-32%,9%,2%,8%,-6%,-18%
CCc1ccc(O)c(C(=O)c2cnc3cc(-c4ccc(C)cc4)nn3c2)c1,?,-5%,.,0%,7%,-5%
Cn1c(=O)c(C#N)c(-c2ccc(F)cc2)c2cc(C(=O)c3cc(Cl)cc(Cl)c3O)cnc21,?,-11%,27µM*,4%,.,?
Cc1ccc(C(=O)C=CC=Cc2ccccc2)cc1,?,.,-10%,.,.,?
SMILES,DT40 TDP1 CPT,GCN5L2 inh,PLK1 PBD inh,VDR inh,TDP1 inh,DT40 TDP1 no CPT
COc1ccc2cc(C3CC=C(CO)CN3S(=O)(=O)c3ccccc3[N+](=O)[O-])n(C(=O)OC(C)(C)C)c2c1 (stereo unspecified),23µM*,.,0%,.,.,21µM*
CCO[C@@H]1OC(C(=O)N2CCN(Cc3ccc4c(c3)OCO4)CC2)=C[C@H](c2ccc(C(F)(F)F)cc2)[C@H]1CCCO,16µM*,-5%,4%,-11%,6%,21µM*
CCOC(=O)c1ccc2c(c1)NCc1cccc(OC)c1O2,10µM*,-2%,-5%,-11%,6%,10µM*
Cn1c(=O)c2c(ncn2CC(=O)N/N=C/C(Br)=C/c2ccccc2)n(C)c1=O,2.3µM*,0%,3%,-9%,3%,3.7µM*
COCc1ccc(CN2CCCC(CO)(Cc3cccc(OC)c3)C2)o1 (stereo unspecified),?,-1%,-11%,-8%,4%,-43%
CCCS(=O)(=O)Nc1cc(-c2cn3ccc(C)cc3n2)ccc1C,-7%,-5%,.,13%,7%,?
O=C(CCN1C(=O)c2ccccc2C1=O)N1CCN(c2ccccn2)CC1,0%,-4%,-3%,-7%,6%,-12%
COc1ccc(-c2csc(N3CCN(c4cc5c(cc4Cl)nc(-c4ccncc4)n5CCOCCO)CC3)n2)cc1,12µM*,-6%,27µM*,-24%,.,?
CCCc1nc2ccccc2c(C(=O)OCC(=O)Nc2c(C)n(C)n(-c3ccccc3)c2=O)c1CC,?,21%,-1%,7%,5%,16µM*
CN(C)CC(=O)Nc1nc(-c2ccccc2)cs1,-13%,-3%[0.501 µM],?,-9%,7%,?
COc1ccc2cc3c(N)nn(C(=O)c4cccc(F)c4)c3nc2c1,?,-3%,-8%,8%,.,?
CCOc1cc(C(=O)OCc2cc(=O)n3c(C)csc3n2)cc(OCC)c1OCC,-11%,-1%,.,8%,5%,-13%
CCOc1ccc(C(=O)N(c2ccccn2)C2CCCCC2)cc1,?,-7%,-6%,9%,3%,-19%
Oc1ccc2cc(Br)ccc2c1CN1CCCC1,28%,-6%,?,23%,3%,23µM*
CC(=O)c1cc(-c2ccc(F)cc2)n(CCC(=O)NC(C)(C)C)c1C,9%,-7%,-3%,-3%,4%,12%
COc1ccc(OC)c(S(=O)(=O)NC(N)=NCCc2ccccc2OC)c1,.,0%,.,.,8%,.
O=C(c1cnn(-c2nccc(-c3ccccc3F)n2)c1C1CC1)N1CCCCC1c1cccnc1 (stereo unspecified),4%[9.04 µM],.,.,.,.,21µM*
O=C(NCCCN1CCOCC1)C(=O)NCC1OCCN1S(=O)(=O)c1ccc(Cl)cc1 (stereo unspecified),-2%,.,-8%,.,.,?
CCOC(=O)c1c(Nc2cc(C)cc(C)c2)nnc(-c2ccccc2)c1-c1ccccc1,12µM*,-8%,.,-6%,.,15µM*

# Assay outcomes from PubChem BioAssay.
